According to PubChem BioAssay (NCATS):
Results filed as inconclusive are left out. Active and inactive are the calls of the source. The call rests on the fitted dose curve; in most records, active means well fitted curve in the direction sought with a large enough effect; inconclusive means small, poorly fitted or top-dose-only effect, or another doubt; inactive means no such curve, though single readings can be large; an effect the other way counts as inactive or inconclusive.

Legend:
[1] = Cell Viability - H-4-II-E (AID 543);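 further: cells exposed to compound for 40 hours; on the % scale 0 is the no-effect control and ±100 the full control effect; nearly all actives have a fitted effect of over 35% in size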
Method in brief: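 Here, cytotoxicity is measured in the rat hepatoma line H-4-II-E as loss of intracellular ATP after 40 hr compound treatment, detected by luciferase luminescence.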

[2] = Cell Viability - SH-SY5Y (AID 544); conditions: SH-SY5Y neuroblastoma cell viability; viability change, negative = cytotoxic: at 92.2 µM (top of the series);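 further: cells exposed to compound for 40 hours; nearly all actives have a fitted effect of over 55% in size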
Method in brief: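 Cytotoxicity is scored as a concentration-dependent fall in intracellular ATP in human SH-SY5Y cells treated 40 hr in complete culture medium. Potency is expressed as AC50 from a Hill equation fit.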

[3] = Cell Viability - Renal Proximal Tubule (AID 545);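 further: cells exposed to compound for 40 hours; nearly all actives have a fitted effect of over 40% in size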
Method in brief: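 Primary rat renal proximal tubule cells (1000/well) were treated with compounds for 40 hr at 37 °C in complete medium. Intracellular ATP was measured by CellTiter-Glo luminescence, and AC50 values came from Hill-equation fits of concentration-response data.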

[4] = Cell Viability - Mesenchymal (AID 546);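 further: cells exposed to compound for 40 hours before reading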
Method in brief: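 Normal human renal glomerulus-derived kidney mesenchymal cells, 1000 per well in complete medium, were treated with compounds for 40 hr at 37 °C. Viability was read as intracellular ATP by CellTiter-Glo luminescence; AC50 values came from Hill-equation fits of qHTS concentration-response data.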

[5] = Cellular Toxicity (caspase-3) HepG2 (AID 654);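 further: cells exposed to compound for 16 hours before reading; 0% = DMSO alone and 100% = caspase signal from 100 µM tamoxifen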
Method in brief: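 qHTS, HepG2, 1500 cells/well, complete medium; cpd 16 h 37 °C; Caspase-Glo 3/7, 20 min RT; lum. Norm: DMSO vs 100 uM tamoxifen; AC50 Hill fit.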

[6] = Cellular Toxicity (caspase-3) Jurkat (AID 655); conditions: Jurkat caspase-3 activation, luminescence; caspase-3 activation: at 92.2 µM (top of the series), DMSO = 0%, tamoxifen = 100%;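 further: cells exposed to compound for 16 h at 37 °C before reading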
Method in brief: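 Jurkat cells (5000/well) in complete medium were treated with compounds for 16 hr at 37 °C, then Caspase-Glo 3/7 luminescence was read after 20 min at room temperature. Data normalized to DMSO (basal) and 100 uM tamoxifen (100%); AC50 from Hill fit.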

[7] = Cellular Toxicity (caspase-3) HUV-EC-C (AID 656)
Method in brief: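 HUV-EC-C endothelial cells, 1000/well, were pre-incubated 5 hr at 37°C, then exposed to compounds for 16 hr at 37°C. Caspase-Glo 3/7 luminescence was read after 20 min at room temperature. AC50 came from Hill fits, normalized to DMSO and 100 uM tamoxifen.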

[8] = Cellular Toxicity (caspase-3) SHSY5Y (AID 657)
Method in brief: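 SH-SY5Y human neuroblastoma cells (1500/well) were treated with compounds for 16 h at 37 °C, then Caspase-Glo 3/7 luminescence was read after 1 h at room temperature. Data normalized to DMSO and 10 uM staurosporine; AC50 from Hill fits.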

[9] = Cellular Toxicity (caspase-3) BJ (AID 658);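 further: 0% = DMSO basal and 100% = 10 µM staurosporine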
Method in brief: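 Luminescent aminoluciferin-substrate cleavage reports caspase 3/7 activity in normal human BJ fibroblasts after 16 hr compound exposure at 37 °C. Normalized to DMSO (basal) and 10 uM staurosporine (100%); AC50 from Hill fit of concentration-response.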

[10] = Cellular Toxicity (caspase-3) MRC-5 (AID 659);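 further: 0% = DMSO basal and 100% = 10 µM staurosporine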
Method in brief: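 Luminescence from caspase-cleaved aminoluciferin substrate (Caspase-Glo 3/7, 1 hr RT) reports caspase 3/7 activity in MRC-5 lung fibroblasts after 16 hr compound exposure. Normalized to DMSO basal and 10 uM staurosporine as 100%; AC50 from Hill fits.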

[11] = Cellular Toxicity (caspase-3) Mesangial (AID 660); conditions: mesangial cells, normalized: DMSO 0%, 100 µM tamoxifen 100%; at 91.7 µM (top of the series);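 further: combined caspase 3 and 7 activity read by Caspase-Glo luminescence; cells exposed to compound for 16 h before the caspase read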
Method in brief: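 Concentration-response qHTS: compound-induced rise in caspase 3/7 luminescence in human mesangial cells after 16 h, normalized to DMSO and 100 uM tamoxifen controls.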

[12] = Cellular Toxicity (caspase-3) SK-N-SH (AID 661);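 further: 0% = DMSO basal and 100% = 10 µM staurosporine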
Method in brief: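 Caspase 3/7 activation is measured as a luminescence increase from aminoluciferin released by substrate cleavage in SK-N-SH cells after 16 hr compound treatment; values are AC50 from concentration-response curves.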

[13] = Cellular Toxicity (caspase-3) H-4-II-E (AID 663); conditions: H-4-II-E rat hepatoma, scaled: DMSO 0%, 100 µM tamoxifen 100%; at 92.2 µM (top of the series);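 further: cells exposed to compound for 16 hr before readout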
Method in brief: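 Luminescence from caspase-cleaved aminoluciferin substrate, read 20 min after reagent addition, reports caspase 3/7 activation in rat H-4-II-E cells after 16 hr compound exposure. Normalized to DMSO (basal) and 100 uM tamoxifen (100%); AC50 from Hill fits.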

[14] = Cellular Toxicity (caspase-3) Hek293 (AID 664); conditions: HEK293 caspase-3 activation, DMSO = 0%, 100 µM tamoxifen = 100%; at 92.2 µM (top of the series);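 further: cells exposed to compound for 16 h at 37 °C before readout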
Method in brief: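 Activation of caspase-3/7 is measured as increased luminescence from cleaved peptide-aminoluciferin substrate in HEK293 cells treated 16 hours at 37 °C. AC50 values come from Hill-equation fits of concentration-response data.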

[15] = Cellular Toxicity (caspase-3) N2a (AID 665);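 further: compound exposure lasted 16 h at 37 °C before readout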
Method in brief: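 Plated mouse neuroblastoma N2a cells received titrated compounds for 16 h in complete medium. Caspase activity was then detected with a peptide-aminoluciferin luminescent reagent.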

[16] = Cellular Toxicity (caspase-3) NIH 3T3 (AID 666);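 further: 0% = DMSO basal and 100% = 100 µM tamoxifen stimulation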
Method in brief: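 Concentration-response qHTS in NIH 3T3 mouse fibroblasts scores caspase-3/7 activation as rising luminescence after 16 hr compound exposure. Signals are scaled between DMSO-only and 100 uM tamoxifen.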

[17] = Cellular Toxicity (caspase-3) Renal Proximal Tubule (AID 667); conditions: Potency: caspase-3 activation;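 further: cells exposed to compound for 16 hours at 37 °C before detection; 0% = DMSO basal and 100% = 10 µM staurosporine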
Method in brief: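 Primary rat proximal tubule cells, 1000/well, 5 h plating at 37 °C, then compound 16 h at 37 °C. Caspase-Glo 3/7 reagent, 1 h RT, luminescence. Normalized to DMSO (basal) and 10 uM staurosporine (100%); Hill-fit AC50.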

[18] = molecular target: Cytochrome P450 3A4 (Homo sapiens) (UniProt P08684); test: qHTS Assay for Inhibitors and Substrates of Cytochrome P450 3A4 (AID 884); further: on the % scale 0 is the no-effect control and ±100 the full control effect; nearly all actives have a fitted effect of over 50% in size
Sequence of Cytochrome P450 3A4 (Homo sapiens) (P08684 whole entry, looked up): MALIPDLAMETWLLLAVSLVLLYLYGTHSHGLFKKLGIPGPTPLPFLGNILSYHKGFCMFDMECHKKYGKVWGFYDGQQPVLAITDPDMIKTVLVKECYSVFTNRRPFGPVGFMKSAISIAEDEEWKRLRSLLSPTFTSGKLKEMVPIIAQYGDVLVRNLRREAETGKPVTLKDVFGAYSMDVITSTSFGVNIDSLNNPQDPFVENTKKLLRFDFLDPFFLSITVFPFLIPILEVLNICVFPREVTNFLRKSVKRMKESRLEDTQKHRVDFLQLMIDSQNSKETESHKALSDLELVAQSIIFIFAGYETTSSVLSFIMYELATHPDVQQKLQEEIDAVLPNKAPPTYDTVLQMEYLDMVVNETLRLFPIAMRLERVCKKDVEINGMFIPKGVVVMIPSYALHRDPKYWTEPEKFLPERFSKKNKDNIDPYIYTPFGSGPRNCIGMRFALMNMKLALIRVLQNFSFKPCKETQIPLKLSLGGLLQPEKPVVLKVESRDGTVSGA
Method in brief: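 20 nM human CYP3A4 with 25 uM Luciferin-PPXE (at KM) in 200 mM KPO4, preincubated 10 min with compound; NADPH regeneration started a 60 min RT reaction. Luciferin detected by luminescence, normalized to 57 uM ketoconazole as full inhibition.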

[19] = Cell Viability - LYMP2-001 (AID 921);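 further: 0% = DMSO only and full inhibition = tetraoctylammonium bromide control wells; nearly all actives have a fitted effect of over 70% in size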
Method in brief: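 Human lymphoblastoid cells (Coriell), 2500 per well, were preincubated 5 hr at 37 C, then exposed to compounds in complete medium for 24 hr at 37 C. Cellular ATP was read by CellTiter-Glo luminescence; AC50 from Hill fits of concentration-response data.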

Cc1ccc(C)cc1
inactive: Potency [1] | Potency [2] | Potency [3] | Potency [4] | Potency [5] | caspase-3 activation [6] 2.23% | outcome [7] | outcome [8] | outcome [9] | outcome [10] | caspase-3 activation [11] -0.809% | outcome [12] | caspase-3 activation [13] 1.14% | caspase-3 activation [14] -2.53% | outcome [15] | outcome [16] | Potency [17] | Potency [18] | Potency [19]

C1CCC2OC2C1 (stereo not drawn)
inactive: Potency [1] | Potency [2] | Potency [3] | Potency [4] | Potency [5] | caspase-3 activation [6] 0.319% | outcome [7] | outcome [8] | outcome [9] | outcome [10] | caspase-3 activation [11] -0.0644% | outcome [12] | caspase-3 activation [13] -0.699% | caspase-3 activation [14] 1.05% | outcome [15] | outcome [16] | Potency [17] | Potency [18] | Potency [19]

O=C(Cl)c1ccccc1[N+](=O)[O-]
inactive: Potency [1] | Potency [2] | Potency [3] | Potency [4] | Potency [5] | caspase-3 activation [6] 0.685% | outcome [7] | outcome [8] | outcome [9] | outcome [10] | caspase-3 activation [11] -1.02% | outcome [12] | caspase-3 activation [13] 1.33% | caspase-3 activation [14] 1.55% | outcome [15] | outcome [16] | Potency [17] | Potency [18] | Potency [19]

C/C=C(/C)C#N
inactive: Potency [1] | Potency [2] | Potency [3] | Potency [4] | Potency [5] | caspase-3 activation [6] 1.22% | outcome [7] | outcome [8] | outcome [9] | outcome [10] | caspase-3 activation [11] -0.503% | outcome [12] | caspase-3 activation [13] 0.589% | caspase-3 activation [14] 0.51% | outcome [15] | outcome [16] | Potency [17] | Potency [18] | Potency [19]

c1ccc(Oc2ccccc2)cc1
inactive: Potency [1] | Potency [2] | Potency [3] | Potency [4] | Potency [5] | caspase-3 activation [6] 0.819% | outcome [7] | outcome [8] | outcome [9] | outcome [10] | caspase-3 activation [11] 0.858% | outcome [12] | caspase-3 activation [13] 0.181% | caspase-3 activation [14] -1.47% | outcome [15] | outcome [16] | Potency [17] | Potency [18] | Potency [19]

NC=O
inactive: Potency [1] | Potency [2] | Potency [3] | Potency [4] | Potency [5] | caspase-3 activation [6] 2.21% | outcome [7] | outcome [8] | outcome [9] | outcome [10] | caspase-3 activation [11] -0.458% | outcome [12] | caspase-3 activation [13] 0.414% | caspase-3 activation [14] -1.11% | outcome [15] | outcome [16] | Potency [17] | Potency [18] | Potency [19]

CN(C)CCCNCCCN
inactive: Potency [1] | Potency [2] | Potency [3] | Potency [4] | Potency [5] | caspase-3 activation [6] 2.48% | outcome [7] | outcome [8] | outcome [9] | outcome [10] | caspase-3 activation [11] -0.219% | outcome [12] | caspase-3 activation [13] -0.0657% | caspase-3 activation [14] 0.619% | outcome [15] | outcome [16] | Potency [17] | Potency [18]

CCOC(=O)OCC
inactive: Potency [1] | Potency [2] | Potency [3] | Potency [4] | Potency [5] | caspase-3 activation [6] 0.854% | outcome [7] | outcome [8] | outcome [9] | outcome [10] | caspase-3 activation [11] -0.584% | outcome [12] | caspase-3 activation [13] -0.0213% | caspase-3 activation [14] -2.59% | outcome [15] | outcome [16] | Potency [17] | Potency [18] | Potency [19]

Nc1c(Cl)cc(Cl)cc1Cl
inactive: Potency [1] | Potency [2] | Potency [3] | Potency [4] | Potency [5] | caspase-3 activation [6] 1.83% | outcome [7] | outcome [8] | outcome [9] | outcome [10] | caspase-3 activation [11] 0.75% | outcome [12] | caspase-3 activation [13] 2.86% | caspase-3 activation [14] -0.377% | outcome [15] | outcome [16] | Potency [17] | Potency [18] | Potency [19]

CC1CCC2CC1C2(C)C (stereo not drawn)
inactive: Potency [1] | Potency [2] | Potency [3] | Potency [4] | Potency [5] | caspase-3 activation [6] -1.25% | outcome [7] | outcome [8] | outcome [9] | outcome [10] | caspase-3 activation [11] 0.29% | outcome [12] | caspase-3 activation [13] 1.27% | caspase-3 activation [14] -2.62% | outcome [15] | outcome [16] | Potency [17] | Potency [18] | Potency [19]

Nc1cccc(O)c1
inactive: Potency [1] | Potency [2] | Potency [3] | Potency [4] | Potency [5] | caspase-3 activation [6] 0.69% | outcome [7] | outcome [8] | outcome [9] | outcome [10] | caspase-3 activation [11] 0.168% | outcome [12] | caspase-3 activation [13] -0.484% | caspase-3 activation [14] 1.1% | outcome [15] | outcome [16] | Potency [17] | Potency [18] | Potency [19]

C/C(C=O)=C/c1ccccc1
inactive: Potency [1] | Potency [2] | Potency [3] | Potency [4] | Potency [5] | caspase-3 activation [6] -0.305% | outcome [7] | outcome [8] | outcome [9] | outcome [10] | caspase-3 activation [11] -0.174% | outcome [12] | caspase-3 activation [13] -1.36% | caspase-3 activation [14] 0.188% | outcome [15] | outcome [16] | Potency [17] | Potency [18]

C=CC(=O)OCCCC
inactive: Potency [1] | Potency [2] | Potency [3] | Potency [4] | Potency [5] | caspase-3 activation [6] 0.501% | outcome [7] | outcome [8] | outcome [9] | outcome [10] | caspase-3 activation [11] 0.429% | outcome [12] | caspase-3 activation [13] -0.465% | caspase-3 activation [14] 0.453% | outcome [15] | outcome [16] | Potency [17] | Potency [18] | Potency [19]

CCCCC(CC)C(=O)O (stereo not drawn)
inactive: Potency [1] | Potency [2] | Potency [3] | Potency [4] | Potency [5] | caspase-3 activation [6] 1.13% | outcome [7] | outcome [8] | outcome [9] | outcome [10] | caspase-3 activation [11] 0.178% | outcome [12] | caspase-3 activation [13] -0.144% | caspase-3 activation [14] 2.49% | outcome [15] | outcome [16] | Potency [17] | Potency [19]
